Test results: ChEMBL document CHEMBL3988442, “University of Dundee, Small-Polar-MMV Screening Library” (2021)
The campaign covered roughly 85,000 compounds. About 440 (0.52%) showed an effect of 50% or more. What follows is part of a selection rich in strong results, with near analogues and random picks from the rest.

Assay: In vitro enzyme assay to detect hydrolysis of chlorophenol red-beta-D-[…] directly proportional to the number of Toxoplasma stably expressing beta-galactosidase
Type: functional, organism-based, Toxoplasma gondii
Set-up: scale not given: in the data most compounds retested in dose-response had high values

| SMILES | Percent Effect (50 µM) [%] | Percent Effect (10 µM) [%] |
| --- | --- | --- |
| CN(Cc1cc(C#N)cs1)Cc1nccn1C | -7.444 | – |
| C=C(C)CNC(C(=O)N1CCOCC1)C(C)C (centres undefined) | -2.491 | – |
| Cc1cc(=O)n2c3c(cc(S(=O)(=O)NC4CC4)cc13)CCC2 | – | 88.28 |
| CN(C)C(=O)Nc1cc(F)cc(F)c1 | 57.68 | – |
| CN(C)CCNCCC(Cc1ccccc1)C1CCOC(C)(C)C1.O=C(O)C(=O)O (centres undefined) | – | 9.919 |
| Cc1nccc(C(=O)NCC(C)(C)CN(C)C)n1 | 2.804 | – |
| CC(C)S(=O)(=O)N(C)C(=O)c1cc(Br)c2c(c1)OCO2 | 10.61 | – |
| CN1CC(NC(=O)CCC(=O)c2cccs2)CCC1=O (centres undefined) | -1.402 | – |
| O=C(CN1CCCC1c1noc(C2CC2)n1)NCCc1ccsc1 (centres undefined) | – | 19.94 |
| NCCOc1cccc(C(F)(F)F)n1 | -9.845 | – |
| COCCNc1nnc(-c2cnc(C)cn2)s1 | – | -7.364 |
| CCOc1cccc(OCCNCCN)c1 | 3.655 | – |
| CC1COc2ccccc2N1CC(N)=O (centres undefined) | -5.521 | – |
| O=C(c1cnsn1)N1CC=C(c2ccccc2)CC1 | 3.694 | – |
| NC(=O)CN1CCn2cccc2C1c1ccccc1 (centres undefined) | -16.03 | – |
| CCCc1ccc(CN2CCC(NC(C)=O)C2)o1 (centres undefined) | 2.217 | – |
| CC(=O)Nc1nc2c(s1)CCCC2 | -6.719 | – |
| CN(CCN)S(=O)(=O)c1cccs1 | -2.794 | – |
| CSCC(CCO)NC(=O)c1cccc(F)c1Cl (centres undefined) | – | -17.37 |
| O=C(NCCNc1ncccn1)C1CC(=O)N(Cc2ccccc2)C1 (centres undefined) | – | 14.32 |

| SMILES | Percent Effect (50 µM) [%] | Percent Effect (10 µM) [%] |
| --- | --- | --- |
| COc1ccc(Nc2nc3c(C)nn(C)c3c(=O)n2C)cc1 | – | 8.6 |
| CCCC(=O)N(C)Cc1cccc(OC(C)C)c1 | – | 0.05359 |
| Cc1ccc2c(c1)C(=O)CCCS2(=O)=O | -6.954 | – |
| Cc1ccc(N)c(C)n1 | 4.322 | – |
| CCn1ncnc1CN1CCC2(CCN(C)C2)CC1 | 28.33 | – |
| Cc1ccc(CN(C)C(=O)Cn2cnnn2)o1 | 88.2 | – |
| O=C(NC1(CCO)CCC1)c1c(O)cc(F)cc1F | -3.362 | – |
| C[C@@H]1CNC[C@H]1C(N)=O | -3.858 | – |
| OC1(Cc2ccccc2F)CCNCC1 | -5.436 | – |
| CN(C)Cc1cccc(C(=O)N[C@@H]2CCOC[C@H]2O)c1 | -6.19 | – |
| CCCc1cc(C(=O)NCCC2=CCCCC2)[nH]n1 | – | 32.61 |
| CCc1nc(Nc2ccc(C(=O)NC)cc2)c2c(n1)c(C)nn2CC | – | 64.18 |
| CS(=O)(=O)N1CCOCC2(CCN(c3ccccn3)C2)C1.O=C(O)C(F)(F)F (centres undefined) | – | 93.48 |
| CC(C)(C)OC(=O)NCC1CC(N)C1 (centres undefined) | 6.843 | – |
| CCC(=O)N1CCN(c2ncnc3cc4c(cc23)OCCO4)CC1 | – | 75.76 |
| CCNc1nc(-c2cccnc2)c(-c2ccnc(NCCO)n2)s1 | – | 32.17 |
| Cc1ccc(C(=O)NCCCNCCCN(C)C)cn1 | 99.75 | – |
| c1cc(-c2cnccn2)cc(-c2ccn(CCN3CCCCC3)n2)c1 | – | -6.783 |
| O=C(c1cc(C2CC2)n[nH]1)N1CCCC(O)(CO)CC1 (centres undefined) | 4.237 | – |
| CC(CO)CNC(=O)c1cnc(OC(C)C)c(Cl)c1 (centres undefined) | 9.037 | – |

| SMILES | Percent Effect (50 µM) [%] | Percent Effect (10 µM) [%] |
| --- | --- | --- |
| CN(C)CCCNCC1CCOC(C)(C)C1 (centres undefined) | – | 15.27 |
| Cn1nccc1NC(=O)N1CCOCC1C1CC1 (centres undefined) | -2.135 | – |
| CCc1nc(C2CCCN2CC(=O)NCCc2ccsc2)no1 (centres undefined) | – | 89.95 |
| NCc1ccc(N)nc1 | -3.539 | – |
| CC(=O)Nc1ncc(S(=O)(=O)Nc2ccc(F)cc2F)s1 | – | -1.674 |
| Cc1ccc(C2COCCN2)o1 (centres undefined) | 3.644 | – |
| CCC(=O)N(c1ccc(Cl)cc1)C1C=CS(=O)(=O)C1 (centres undefined) | -0.8656 | – |
| Cc1nc(N2CCN(C(=O)C3CCCC3)CC2)c2c(n1)c(C)nn2C | – | -37.24 |
| Fc1ccc(CN2CCCC2Cn2cccn2)c2ncccc12 (centres undefined) | – | 4.2 |
| CCCC(C(=O)OCC)S(N)(=O)=O (centres undefined) | -4.644 | – |
| CCOc1ccc2ccccc2c1CNCC1CCNCC1.Cl.Cl | – | 68.87 |
| CC(=O)c1c(C)nn(CC(=O)Nc2ccc(F)cc2)c1C | – | 19.31 |
| COCCNc1nnc(-c2ccccn2)s1 | – | 14.66 |
| N#CC1(NC(=O)C(O)Cc2ccccc2Cl)CCC1 (centres undefined) | -6.44 | – |
| COc1ccc2cc(C(=O)N(C)C)c(C)nc2c1 | -8.962 | – |
| COCCNC(=O)NC(C)CCc1ccc(O)cc1 (centres undefined) | -3.348 | – |
| CC(=O)NCCCS(=O)(=O)c1ncccc1Cl | 60.86 | – |
| CC(CCc1ccccc1)NC(=O)CNCCCN(C)C.O=C(O)C(=O)O (centres undefined) | – | -5.52 |
| CN(C)CCNCCC(c1ccccc1)C1CCOC(C)(C)C1.O=C(O)C(=O)O (centres undefined) | – | -5.061 |
